Hits are enriched below; roughly 7.1% of the tested compounds scored in any of these assays.
LASV entry inh: qHTS for Inhibitors of binding or entry into cells for Lassa Virus. Lassa virus pseudotyped entry inhibition, cell-based qHTS. Potency, µM (titrated, usually from 49.2 µM), actives largely listed as inhibitors. hit rate 4.1% among 18,000
Marburg entry: qHTS for Inhibitors of binding or entry into cells for Marburg Virus; Potency, µM (top dose mostly 49.2 µM), usual class: inhibitors; hit rate 6.5% among 18,000; Marburg virus pseudotype entry/binding inhibition, cell-based
A number is an active result; i = inactive; ? = inconclusive; nt = no result shown; ! = not confirmed by another sample; [ ] = another dose, or the depositor's remark. The call rests on the fitted dose curve; tested in HEK293 cells.

SMILES	LASV entry inh	Marburg entry
CCOC(=O)CN1C(=O)CC(C[C@@H](O)C2C[C@@H](C)C[C@H](C)C2=O)CC1=O (some centres undefined)	i	i
COc1cccc([C@H]2Oc3ccc(OC)cc3C(=NO[C@H](C)c3cn([C@H](CO)Cc4ccccc4)nn3)[C@H]2O)c1	i[8.59 µM]	i[8.59 µM]
C[C@H]1C[C@@H](C)O[C@@]2(C1)C(=O)N(Cc1ccccc1C(F)(F)F)c1ccccc12	i[8.59 µM]	i[8.59 µM]
COc1cc2c(cc1OC)[C@@H]1O[C@](c3ccsc3)(C2)Oc2cc(-c3ccccc3)oc(=O)c21	i[8.59 µM]	?
C[C@H]1C[C@@H](C)C(=O)[C@@H]([C@H](O)CC2CC(=O)NC(=O)C2)C1	3.55µM	1.12µM
N=C(N)SCCc1ccc(OCc2ccc([N+](=O)[O-])cc2)cc1	i	14µM
CN1CCCCC1CCN1c2ccccc2Sc2ccc(S(C)=O)cc21 (centres undefined)	?	8.9µM!
COC(=O)N[C@H](C(C(=O)OC)=C(C)NCc1ccccc1)c1ccccc1	nt	i[8.59 µM]
CC(C)(C)[C@]1(O)CCN2C[C@H]3c4ccccc4CCc4cccc(c43)[C@@H]2C1	?	11µM
O=S1(=O)c2ccc(Br)cc2O[C@H]2CCN1C2	i	i
C[C@H]1C[C@H](C)C(=O)[C@@H]([C@H](O)CC2CC(=O)NC(=O)C2)C1	3.16µM	?
Cc1cnc(-n2ncc(C(=O)NCCCc3ccncc3)c2C)nc1-c1ccc(F)cc1	i	20µM
CC1C(=O)C(Cc2cn(CCC3OCCO3)nn2)CCS(=O)(=O)N1Cc1ccc(-c2ccc(Cl)nc2)cc1 (centres undefined)	i	i
CC[N+](CC)(CC)CCOc1cccc(OCC[N+](CC)(CC)CC)c1OCC[N+](CC)(CC)CC	i	i
COc1ccc(-c2nn3ncccc3c2-c2ccnc(Nc3ccc4c(c3)OCCO4)n2)cc1	?	7.1µM
CCCCCCCc1cc2ccccc2c2c(C(=O)OC)cc(C(=O)OC)n12	i[8.59 µM]	i[8.59 µM]
c1ccc(N2CCN(CCCOc3ccc4c(c3)OCO4)CC2)cc1	i	i
COC(=O)CC=C[C@@H](C)[C@@H](C=NOC[C@@H](O)COCc1ccco1)OC	i[8.59 µM]	i[8.59 µM]
CC(O)C(C)OC(=O)[C@@H]1C[C@@H]2c3cccc4c3c(cn4C(C)C)C[C@H]2N(C)C1 (some centres undefined)	?	i
CC[n+]1c(-c2ccccc2)c2cc(N)ccc2c2ccc(N)cc21	?	8.91µM
COc1ccc(CNC(=O)/C=C\c2ccc3[nH]cc(CCN(C)C)c3c2)cc1	i	22µM
OC1C=C2CCN3Cc4cc5c(cc4C(C1O)C23)OCO5 (centres undefined)	i	12.6µM
CC(C)c1ccc(-c2cc(-c3cn[nH]c3-c3ccccn3)ccn2)cc1	i	i
Nc1ccccc1S(=O)(=O)Nc1cccc2cccnc12	17.8µM	7.08µM
Cc1ccccc1OC[C@H](O)CO	i	i
SMILES	LASV entry inh	Marburg entry
CC#CCN1c2ccccc2[C@]23CCC(=O)N(CCCOC(C)C)C2=NC(C(=O)OC)=C(C(=O)OC)[C@H]13	i[8.59 µM]	i[8.59 µM]
CCN1C(=O)[C@@H]2[C@H]3[C@H](O)[C@H](O)CC(=NO[C@H](C)CN4CCCc5nc(C)c(C)cc54)[C@@H]3CC[C@H]2C1=O	i[8.59 µM]	i[8.59 µM]
C=CCN1CC[C@]23c4c5ccc(O)c4OC2C(=O)CC[C@]3(O)C1C5 (some centres undefined)	i	i
COc1cc([C@@H]2c3cc4c(cc3C(OC3OC5COC(C)OC5C(O)C3O)C3COC(=O)[C@@H]32)OCO4)cc(OC)c1O (some centres undefined)	7.94µM	25.1µM
O[N+]1=CC=CCC1=S.On1ccccc1=S.[Zn]	3.5µM	4.5µM
COc1cc(OC)c2c(-c3cccc(/C=C/c4ccc(F)cc4)c3)cc(=O)oc2c1	i	i
CC(=O)Oc1ccccc1C(=O)O	i	i
O=S(=O)(NCCNC/C=C/c1ccc(Br)cc1)c1cccc2cnccc12	i	13µM
CCCCCCCCCCCCOCCOCCOCCOCCO	i	i
COc1ccc(COC(=O)NN=C2C[C@@H](O)[C@@H](O)[C@@H]3[C@H]4C(=O)N(C[C@@H]5CCCO5)C(=O)[C@@H]4CC[C@H]23)cc1	0.6µM	?
O=C(CCCN1CCN(c2ccc(F)cc2)CC1)NC1c2ccccc2CSc2ccccc21 (centres undefined)	i	14µM
CC(C)C[C@H](NC(=O)[C@H](CC(C)C)NC(=O)[C@H](Cc1ccccc1)NC(=O)[C@@H](N)CO)C(=O)N[C@@H](CCCN=C(N)N)C(=O)N[C@@H](CC(N)=O)C(=O)O	i	i
COC(=O)C1=C(C)NC(C)=C(C(=O)OCCN2CCN(C(c3ccccc3)c3ccccc3)CC2)C1c1cccc([N+](=O)[O-])c1 (centres undefined)	22.4µM	12.6µM
CC(=O)OC[C@H]1O[C@H](CC=NO[C@@H](C)CN2CCCc3nc(C)c(C)cc32)C=C[C@@H]1OC(C)=O	i[8.59 µM]	i[8.59 µM]
COc1cc([C@@H]2c3cc4c(cc3C(O[C@@H]3O[C@@H]5COC(c6cccs6)O[C@H]5[C@H](O)[C@H]3O)C3COC(=O)[C@@H]32)OCO4)cc(OC)c1O (some centres undefined)	3.98µM	?
CCOC(=O)[C@@H]1CSCCS(=O)(=O)N1C(=O)[C@@H](NC(=O)OC(C)(C)C)[C@@H](C)CC	i	i
CC(=O)C1=C(C)N(Cc2ccccc2)C(=O)NC1c1cccc(F)c1 (centres undefined)	i[8.59 µM]	i[8.59 µM]
CCN1C(=NCCCOC(C)C)N[C@@H](CCc2ccccc2)[C@H](C(=O)OC)[C@H]1C	i[8.59 µM]	i[8.59 µM]
C=CCN1C(=O)[C@]2(O[C@H](C)CC3=CCCC32)c2c(Br)cccc21 (some centres undefined)	i[8.59 µM]	i[8.59 µM]
CN(Cc1ccco1)Cc1cc(-c2ccnc3cc(Cl)ccc23)ccc1O	i	i
COc1cc(/C=C/C(=O)c2cccs2)cc(OC)c1OC	32µM	?
CN(CCCN1c2ccccc2CCc2ccccc21)CC(=O)c1ccc(Cl)cc1	?	7.9µM
C=C1CC[C@H](O)C/C1=C/C=C1\CCC[C@]2(C)[C@@H]([C@H](C)CCCC(C)C)CC[C@@H]12	?	i
C=CCN1C[C@H](CO)Oc2cccc(F)c2S1(=O)=O	i	i
CC(=O)OC[C@H]1O[C@H](CCON=C(C)CCN2CCc3nc(-c4ccccc4)c(-c4ccccc4)cc3C2)C=C[C@H]1OC(C)=O	i[8.59 µM]	?
SMILES	LASV entry inh	Marburg entry
Cc1ccc2c(c1)CN(CCNC(=O)c1cc3ccccc3oc1=O)CC(C)O2 (centres undefined)	i	i
CC[C@@H](O)C(C[C@@H](C)N(C)C)(c1ccccc1)c1ccccc1	?	12.6µM
CC1CC(C)C(=O)[C@H](C(O)CC2CC(=O)NC(=O)C2)C1 (some centres undefined)	5.62µM	2.51µM
O=C(c1ccc(Br)cc1)N1[C@H](COCc2ccccc2)C=CS1(=O)=O	i	i
Oc1ccc2c3c1O[C@H]1[C@H](O)CC[C@@]4(O)[C@@H](C2)N(CC2CC2)CC[C@]314	i	i
CCCC(C)(C)C(=O)Nc1ccc(Cl)cc1	i	i
C=C1CC[C@H](O)CC1=C/C=C1\CCC[C@]2(C)[C@@H]([C@H](C)CC[C@@H](O)C(C)(C)O)CC[C@@H]12	16µM	i
CC(=O)Nc1ccc(NC(=S)NC(=O)c2ccc(C(C)(C)C)cc2)cc1	32µM	7.1µM
CC(C)=CCCC(C)=CCN1C(=O)[C@@]2(CC(C)=C[C@@H](COCc3ccccc3)O2)c2ccccc21	i[8.59 µM]	i[8.59 µM]
CN1CCCN([C@@H](c2ccccc2)c2ccc(Cl)cc2)CC1	i	11µM
CC(C)C[C@H]1C(=O)N2CCC[C@H]2[C@]2(O)O[C@](NC(=O)[C@@H]3C[C@@H]4c5cccc6[nH]cc(c56)C[C@H]4N(C)C3)(C(C)C)C(=O)N12	i	?
COC1=C2C[C@H](C)C[C@H](OC)[C@H](O)[C@@H](C)/C=C(/C)[C@H](OC(N)=O)[C@@H](OC)/C=C\C=C(\C)C(=O)NC(=CC1=O)C2=O	i	i
Cc1ccc(OCC(O)C(C)NC(C)C)c2c1CCC2 (centres undefined)	?	12.6µM
COc1cc(OC)c(OC)cc1CN1CCCC(n2cc(C(=O)N3CCCCC3)nn2)C1 (centres undefined)	i	i
O=C(OCc1cn([C@H]2CN(CC3CCCCC3)[C@@H](c3ccc(Cl)cc3)C[C@H]2O)nn1)c1ccccc1	i	?
CC1(C)O[C@H]2O[C@H]([C@H](O)CON=C3[C@H]4CCn5c(=O)n(-c6ccccc6)c(=O)n5[C@@H]4[C@H](O)[C@@H]4O[C@H]34)[C@H](O)[C@@H]2O1	i[8.59 µM]	i[8.59 µM]
C[C@H]1CC[C@H]2C(=O)O[C@H](CO)CN2[C@H]1c1ccc(Br)cc1	nt	i[8.59 µM]
COC(=O)C1=C(C(=O)OC)[C@@H]2N(C)c3ccccc3[C@@]23CCC(=O)N(Cc2ccc4c(c2)OCO4)C3=N1	i[8.59 µM]	?
